# Data as given in PubChem BioAssay (EPA / NIEHS).
# Inconclusive results are not listed. Calls of active or inactive are those of the source. Rule for the calls: active = hit-call score of the fitted dose curve at least 0.9, where 1 is the maximum; inconclusive = response in the unintended direction; inactive = score below 0.9.
# Molecular target: Estrogen receptor beta (Homo sapiens) (UniProt Q92731)
# Assay: OT_ER_ERbERb_0480: Odyssey Thera (OT) 8-hour HEK293T Protein-Complementation Assay for Estrogen Receptor-beta/-beta Homodimer (AID 2283357);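 note: active means signal gain over DMSO baseline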
# How it was run: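 Fluorescence intensity, nuclear for agonists and nuclear plus cytoplasmic for antagonists, was quantified by laser scanning cytometry versus vehicle after 8 h treatment. The cells were HEK293T stably carrying ER beta LBD fragment-complementation partners.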
# Chain of Estrogen receptor beta (Homo sapiens) (Q92731 whole entry, looked up): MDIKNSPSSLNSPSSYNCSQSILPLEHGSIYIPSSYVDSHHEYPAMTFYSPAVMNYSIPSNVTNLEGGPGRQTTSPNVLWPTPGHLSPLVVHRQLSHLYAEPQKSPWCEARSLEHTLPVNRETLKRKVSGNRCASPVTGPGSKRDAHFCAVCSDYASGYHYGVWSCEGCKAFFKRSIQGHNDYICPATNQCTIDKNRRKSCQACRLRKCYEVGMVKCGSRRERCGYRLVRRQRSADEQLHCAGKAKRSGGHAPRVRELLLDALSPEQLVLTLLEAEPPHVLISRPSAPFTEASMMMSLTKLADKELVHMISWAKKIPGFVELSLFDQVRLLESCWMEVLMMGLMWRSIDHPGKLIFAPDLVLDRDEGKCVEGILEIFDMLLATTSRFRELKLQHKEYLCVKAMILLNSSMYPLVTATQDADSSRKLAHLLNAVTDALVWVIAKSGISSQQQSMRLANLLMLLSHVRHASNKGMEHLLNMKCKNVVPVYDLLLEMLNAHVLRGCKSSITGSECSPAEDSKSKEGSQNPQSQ
row,SMILES,outcome
1,CCCCCC(CO)CCC (configuration not stated),inactive
2,O=C(Cl)c1cccc(C(=O)Cl)c1,inactive
3,OC1OC[C@@H](O)[C@H](O)[C@H]1O (some centres not stated),inactive
4,CC(C)CCCCCCCOC(=O)c1ccc(C(=O)OCCCCCCCC(C)C)c(C(=O)OCCCCCCCC(C)C)c1,inactive

# Molecular target: Glucocorticoid receptor (Homo sapiens) (UniProt P04150)
# Assay: NVS_NR_hGR: NovaScreen (NVS) Nuclear Receptor Binding Assay for human Glucocorticoid Receptor (GR) (AID 2283363)
# Description: NVS_NR_hGR is a biochemical, single-readout assay that uses extracted gene-proteins in a cell-free assay. Measurements were taken 16 hours after chemical dosing in a 96-well plate.NVS_NR_hGR is one of one assay component(s) measured or calculated from the NVS_NR_hGR assay. It is designed to make measurements of radioligand binding, a form of binding reporter, as detected with scintillation counting signals by Filter-based radiodetection technology.Data from the assay component NVS_NR_hGR was analyzed into 1 assay endpoint. This assay endpoint, NVS_NR_hGR, was analyzed in the positive analysis fitting direction relative to DMSO as the negative control and baseline of activity. Using a type of binding reporter, loss-of-signal activity can be used to understand changes in the binding as they relate to the gene NR3C1. Furthermore, this assay endpoint can be referred to as a primary readout, because the performed assay has only produced 1 assay endpoint. To generalize the intended target to other relatable targets, this assay endpoint is annotated to the nuclear receptor intended target family, where the subfamily is steroidal.
# Binding assays used specific radioligands (tritiated, iodinated) with non-radioactive competitive displacement ligands in agonist or antagonist protocols (as indicated) and various reference compounds and inhibitors to titrate specific binding to receptors and transporters. Most enzyme assays (CYPs, kinases, phosphatases, proteases, HDACs) used recombinant protein and specific substrates (fluorescence mostly, some colorimetric and radioactive) and inhibitors, followed by a biochemical separation of substrate and product. All assays for the biochemical HTS were initially run in duplicate at a single concentration (10 uM for CYP450 assays and 25 uM for all others). […] Each assay was run with positive and negative controls, and concurrent controls on every plate. The follow-up (secondary) screen tested active chemical-pairs in concentration series, as well as a few additional assays not tested in the primary screen, some selected negative inactives, and several cases re-run in the concentration series for confirmatory purposes.
# Chain of Glucocorticoid receptor (Homo sapiens) (P04150 whole entry, looked up): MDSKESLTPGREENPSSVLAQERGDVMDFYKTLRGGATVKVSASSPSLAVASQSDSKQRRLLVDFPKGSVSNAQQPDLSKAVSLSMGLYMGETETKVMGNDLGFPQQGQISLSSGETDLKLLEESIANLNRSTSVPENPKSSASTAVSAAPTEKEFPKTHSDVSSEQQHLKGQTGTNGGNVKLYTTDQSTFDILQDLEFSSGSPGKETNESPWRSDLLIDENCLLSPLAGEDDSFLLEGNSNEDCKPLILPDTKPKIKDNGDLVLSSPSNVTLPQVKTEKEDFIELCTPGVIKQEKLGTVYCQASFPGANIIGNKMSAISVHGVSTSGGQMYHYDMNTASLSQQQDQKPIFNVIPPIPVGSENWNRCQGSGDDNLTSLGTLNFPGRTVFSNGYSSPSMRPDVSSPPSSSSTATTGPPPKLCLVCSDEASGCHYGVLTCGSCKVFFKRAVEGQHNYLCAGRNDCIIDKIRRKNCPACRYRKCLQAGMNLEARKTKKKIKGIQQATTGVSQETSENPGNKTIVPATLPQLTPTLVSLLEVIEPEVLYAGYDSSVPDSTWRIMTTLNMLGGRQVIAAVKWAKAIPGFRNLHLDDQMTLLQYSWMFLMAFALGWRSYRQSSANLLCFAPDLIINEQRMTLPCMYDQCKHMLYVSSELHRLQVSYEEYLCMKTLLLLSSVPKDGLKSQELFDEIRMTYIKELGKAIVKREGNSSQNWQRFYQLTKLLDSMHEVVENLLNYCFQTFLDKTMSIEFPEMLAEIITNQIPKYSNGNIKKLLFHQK
SMILES,AC50,outcome
O=C1OC2(c3cc(Br)c(O)c(Br)c3Oc3c2cc(Br)c(O)c3Br)c2c(Cl)c(Cl)c(Cl)c(Cl)c21,3.83 µM (active),
Cc1ccc(C=O)cc1,,inactive
CC(C)C[C@H]1C(=O)N2CCC[C@H]2[C@]2(O)O[C@](NC(=O)[C@@H]3C=C4c5cccc6[nH]c(Br)c(c56)C[C@H]4N(C)C3)(C(C)C)C(=O)N12,1.44 µM (active),

# Molecular target: Nuclear receptor subfamily 1 group I member 2 (Homo sapiens) (UniProt O75469)
# Assay: NVS_NR_hPXR: NovaScreen (NVS) Nuclear Receptor Binding Assay for human Pregnane X Receptor (PXR) (AID 2283365);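 note: a drop in FRET signal versus DMSO baseline means the compound binds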
# How it was run: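 Binding was measured by time-resolved fluorescence resonance energy transfer after a 2 h exposure of extracted human PXR protein without cells. Compounds were first tested at 25 uM in duplicate, with concentration series for actives; DMSO defined baseline.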
# Chain of Nuclear receptor subfamily 1 group I member 2 (Homo sapiens) (O75469 whole entry, looked up): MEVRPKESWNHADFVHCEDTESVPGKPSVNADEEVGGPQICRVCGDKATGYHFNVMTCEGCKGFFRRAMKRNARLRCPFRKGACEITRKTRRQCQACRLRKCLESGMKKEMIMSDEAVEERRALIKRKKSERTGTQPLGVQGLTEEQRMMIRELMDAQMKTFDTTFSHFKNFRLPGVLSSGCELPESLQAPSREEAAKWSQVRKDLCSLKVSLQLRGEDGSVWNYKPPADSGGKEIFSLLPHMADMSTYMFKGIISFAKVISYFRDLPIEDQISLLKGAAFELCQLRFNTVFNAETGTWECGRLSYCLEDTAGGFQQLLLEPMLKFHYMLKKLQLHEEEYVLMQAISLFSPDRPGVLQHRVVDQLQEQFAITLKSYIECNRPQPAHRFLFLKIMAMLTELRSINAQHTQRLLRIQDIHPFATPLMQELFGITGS
SMILES,outcome,AC50
NC(=O)NC1NC(=O)NC1=O (configuration not stated),inactive,
COc1cc(C(C)(C)C)c(O)c(C(C)(C)C)c1,inactive,
CSc1nc(NC2CC2)nc(NC(C)(C)C)n1,,3.05 µM (active)
CC(C)C[C@H]1C(=O)N2CCC[C@H]2[C@]2(O)O[C@](NC(=O)[C@@H]3C=C4c5cccc6[nH]c(Br)c(c56)C[C@H]4N(C)C3)(C(C)C)C(=O)N12,,1.04 µM (active)

# Molecular target: guinea pig Sigma Receptor, Non-selective Binding, SIGMAR1 (gene 100135589) (UniProt Q60492)
# Assay: NVS_OR_gSIGMA_NonSelective: NovaScreen (NVS) Nuclear Receptor Binding Assay for guinea pig Sigma Receptor, Non-selective Binding (AID 2283367)
# How it was run: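 Radioligand displacement on guinea pig brain membranes, read by filter-based scintillation counting 1 h after dosing. Loss of signal versus DMSO; initial duplicate single-point screen at 25 uM, actives followed in concentration series.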
# Chain of guinea pig Sigma Receptor, Non-selective Binding, SIGMAR1 (gene 100135589) (Q60492 whole entry, looked up): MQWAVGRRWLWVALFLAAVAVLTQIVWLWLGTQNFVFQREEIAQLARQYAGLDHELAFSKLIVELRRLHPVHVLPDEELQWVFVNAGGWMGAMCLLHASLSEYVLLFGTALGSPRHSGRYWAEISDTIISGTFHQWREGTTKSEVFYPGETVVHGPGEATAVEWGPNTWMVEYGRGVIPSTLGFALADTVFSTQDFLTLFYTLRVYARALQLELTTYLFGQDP
SMILES,AC50,outcome
c1ccc2sc(SN(C3CCCCC3)C3CCCCC3)nc2c1,5.3 µM (active),
CCn1c2ccccc2c2cc(N)ccc21,12.3 µM (active),
CC(C)=CCO,,inactive
O=C=NC1CCC(CC2CCC(N=C=O)CC2)CC1 (configuration not stated),16.5 µM (active),
O=P(c1ccccc1)(c1ccccc1)c1ccccc1,6.83 µM (active),

# Molecular target: Peroxisome proliferator-activated receptor gamma (Homo sapiens) (UniProt P37231)
# Assay: NVS_NR_hPPARg: NovaScreen (NVS) Nuclear Receptor Binding Assay for human Peroxisome Proliferator-activated Receptor gamma (PPARg) (AID 2283370)
# How it was run: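 Fluorescence polarization measures competitive binding to extracted PPARg in a cell-free format. Reading is taken at 2 h; activity is signal loss relative to DMSO. Screening at 25 uM in duplicate preceded confirmatory dose series.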
# Chain of Peroxisome proliferator-activated receptor gamma (Homo sapiens) (P37231 whole entry, looked up): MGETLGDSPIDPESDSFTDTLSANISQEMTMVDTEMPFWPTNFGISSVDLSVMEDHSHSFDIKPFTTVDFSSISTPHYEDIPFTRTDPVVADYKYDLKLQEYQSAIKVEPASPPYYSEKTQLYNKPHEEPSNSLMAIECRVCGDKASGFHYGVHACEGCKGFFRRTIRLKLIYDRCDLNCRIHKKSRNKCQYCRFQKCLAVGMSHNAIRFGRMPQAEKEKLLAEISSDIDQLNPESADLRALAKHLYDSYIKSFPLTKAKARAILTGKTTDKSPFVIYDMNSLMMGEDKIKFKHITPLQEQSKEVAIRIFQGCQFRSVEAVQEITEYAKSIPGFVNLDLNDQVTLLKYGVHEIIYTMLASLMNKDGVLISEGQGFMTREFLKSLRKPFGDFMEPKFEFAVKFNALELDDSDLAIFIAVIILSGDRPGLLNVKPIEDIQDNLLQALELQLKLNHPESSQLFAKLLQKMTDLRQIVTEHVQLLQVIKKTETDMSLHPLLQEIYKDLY
row,SMILES,outcome
1,CCCCCC(CO)CCC (configuration not stated),inactive
2,COC(C)CCO (configuration not stated),inactive
3,OC1OC[C@@H](O)[C@H](O)[C@H]1O (some centres not stated),inactive
4,CC(C)CCCCCCCOC(=O)c1ccc(C(=O)OCCCCCCCC(C)C)c(C(=O)OCCCCCCCC(C)C)c1,inactive
5,O=C1C(c2[nH]c3ccc(S(=O)(=O)O)cc3c2O)=Nc2ccc(S(=O)(=O)O)cc21,inactive

# Molecular target: human Dopamine Transporter (DAT), SLC6A3 (gene 6531) (UniProt Q01959)
# Assay: NVS_TR_hDAT: NovaScreen (NVS) Transporter Assay for human Dopamine Transporter (DAT) (AID 2283374);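 note: activity means loss of bound radioligand signal relative to DMSO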
# How it was run: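 Cell-free radioligand displacement binding at human DAT, 1 h after dosing, with filtration and scintillation counting. Primary screen in duplicate at 25 uM, actives then in concentration series. Loss of bound signal versus DMSO scored.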
# Chain of human Dopamine Transporter (DAT), SLC6A3 (gene 6531) (Q01959 whole entry, looked up): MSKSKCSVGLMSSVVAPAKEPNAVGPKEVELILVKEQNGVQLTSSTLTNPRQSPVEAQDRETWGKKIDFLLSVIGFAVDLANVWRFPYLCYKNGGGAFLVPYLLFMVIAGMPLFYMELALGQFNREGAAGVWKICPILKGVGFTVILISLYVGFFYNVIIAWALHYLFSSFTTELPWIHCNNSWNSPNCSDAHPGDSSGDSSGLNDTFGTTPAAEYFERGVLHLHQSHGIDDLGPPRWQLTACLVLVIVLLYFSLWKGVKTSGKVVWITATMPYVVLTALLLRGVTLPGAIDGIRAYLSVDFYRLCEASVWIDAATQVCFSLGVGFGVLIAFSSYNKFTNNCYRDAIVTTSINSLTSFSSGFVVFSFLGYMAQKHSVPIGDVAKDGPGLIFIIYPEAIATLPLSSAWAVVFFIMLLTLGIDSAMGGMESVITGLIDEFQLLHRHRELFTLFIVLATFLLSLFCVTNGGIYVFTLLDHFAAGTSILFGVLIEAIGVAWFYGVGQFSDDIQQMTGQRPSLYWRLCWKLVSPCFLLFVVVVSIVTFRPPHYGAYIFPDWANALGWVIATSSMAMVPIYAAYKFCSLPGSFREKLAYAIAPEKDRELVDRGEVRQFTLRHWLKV
SMILES,AC50,outcome
Cc1ccc(O)c(C(C)(C)C)c1,25 µM (active),
O=C(Cl)c1cccc(C(=O)Cl)c1,,inactive
CNC[C@H](O)c1cccc(O)c1,25 µM (active),

# Molecular target: rat Serotonin Transporter (SERT), Slc6a4 (gene 25553) (UniProt P31652)
# Assay: NVS_TR_rSERT: NovaScreen (NVS) Transporter Assay for rat Serotonin Transporter (SERT) (AID 2283375)
# How it was run: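 Steps: rat forebrain membranes dosed with chemical (25 uM duplicate primary; concentration series for actives); 1 h incubation; labelled ligand bound, filtered, counted by scintillation. Activity scored as signal loss vs DMSO.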
# Chain of rat Serotonin Transporter (SERT), Slc6a4 (gene 25553) (P31652 whole entry, looked up): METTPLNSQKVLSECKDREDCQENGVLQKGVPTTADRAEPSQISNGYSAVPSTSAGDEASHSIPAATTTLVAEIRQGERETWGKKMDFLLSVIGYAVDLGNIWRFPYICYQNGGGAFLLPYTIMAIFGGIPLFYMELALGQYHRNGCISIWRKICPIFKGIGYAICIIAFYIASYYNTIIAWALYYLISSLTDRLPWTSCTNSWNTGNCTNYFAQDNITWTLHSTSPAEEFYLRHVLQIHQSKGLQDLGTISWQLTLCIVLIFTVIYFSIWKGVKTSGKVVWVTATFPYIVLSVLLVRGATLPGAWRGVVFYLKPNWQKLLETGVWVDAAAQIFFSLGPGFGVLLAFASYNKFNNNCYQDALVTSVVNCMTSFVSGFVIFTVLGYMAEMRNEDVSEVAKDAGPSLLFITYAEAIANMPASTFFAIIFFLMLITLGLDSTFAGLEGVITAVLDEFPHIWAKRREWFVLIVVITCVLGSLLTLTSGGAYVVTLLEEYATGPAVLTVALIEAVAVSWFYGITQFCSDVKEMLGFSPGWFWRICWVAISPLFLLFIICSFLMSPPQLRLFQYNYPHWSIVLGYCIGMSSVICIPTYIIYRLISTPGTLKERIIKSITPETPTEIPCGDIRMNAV
SMILES,outcome,AC50
Cc1cccc(C)c1C,inactive,
CCn1c2ccccc2c2cc(N)ccc21,,39.3 µM (active)
O=C=NC1CCC(CC2CCC(N=C=O)CC2)CC1 (configuration not stated),inactive,
CN(CCOc1ccc(CC2SC(=O)NC2=O)cc1)c1ccccn1 (configuration not stated),,2.07 µM (active)

# Molecular target: human Norepinephrine Transporter (NET), SLC6A2 (gene 6530) (UniProt P23975)
# Assay: NVS_TR_hNET: NovaScreen (NVS) Transporter Assay for human Norepinephrine Transporter (NET) (AID 2283377);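 for AC50: displacement of radioligand from human NET seen as loss of scintillation signal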
# How it was run: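 Cell-free radioligand binding using CHO-derived membrane protein expressing human NET, read by filter scintillation counting 1 h after dosing; loss of signal vs DMSO. Initial duplicate screen at 25 uM, actives retested in concentration series.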
# Chain of human Norepinephrine Transporter (NET), SLC6A2 (gene 6530) (P23975 whole entry, looked up): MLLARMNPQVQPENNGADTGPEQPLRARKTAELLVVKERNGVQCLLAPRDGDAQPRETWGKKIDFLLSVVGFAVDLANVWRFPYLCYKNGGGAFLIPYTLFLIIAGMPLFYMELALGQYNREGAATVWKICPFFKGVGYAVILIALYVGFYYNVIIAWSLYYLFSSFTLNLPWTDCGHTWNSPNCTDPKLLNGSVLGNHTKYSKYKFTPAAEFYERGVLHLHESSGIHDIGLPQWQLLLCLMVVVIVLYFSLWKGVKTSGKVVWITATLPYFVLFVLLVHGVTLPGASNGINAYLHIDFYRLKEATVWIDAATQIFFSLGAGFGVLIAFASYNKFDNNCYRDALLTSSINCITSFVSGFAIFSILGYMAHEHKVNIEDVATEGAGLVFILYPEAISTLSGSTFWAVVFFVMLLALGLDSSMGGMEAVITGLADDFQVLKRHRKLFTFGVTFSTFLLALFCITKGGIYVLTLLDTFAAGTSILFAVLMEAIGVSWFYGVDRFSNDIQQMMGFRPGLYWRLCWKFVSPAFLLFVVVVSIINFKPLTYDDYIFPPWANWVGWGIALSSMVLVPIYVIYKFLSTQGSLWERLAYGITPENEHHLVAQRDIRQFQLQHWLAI
SMILES,AC50,outcome
COc1cc2ncnc(Nc3cccc(Cl)c3)c2cc1OC,1.77 µM (active),
Nc1cc([N+](=O)[O-])ccc1Cl,,inactive
CCn1c2ccccc2c2cc(N)ccc21,12.3 µM (active),

# Molecular target: mouse Estrogen Receptor alpha (Era), Esr1 (gene 13982) (UniProt P19785)
# Assay: NVS_NR_mERa: NovaScreen (NVS) Nuclear Receptor Binding Assay for mouse Estrogen Receptor alpha (Era) (AID 2283378);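 note: hit means loss of bound radioligand signal relative to DMSO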
# How it was run: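 Test chemicals competed against a specific radioligand for binding to cell-free mouse Era. Duplicate wells at 25 uM were read 18 hours later by filter-based radiodetection, with loss of signal against DMSO scored as activity.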
# Chain of mouse Estrogen Receptor alpha (Era), Esr1 (gene 13982) (P19785 whole entry, looked up): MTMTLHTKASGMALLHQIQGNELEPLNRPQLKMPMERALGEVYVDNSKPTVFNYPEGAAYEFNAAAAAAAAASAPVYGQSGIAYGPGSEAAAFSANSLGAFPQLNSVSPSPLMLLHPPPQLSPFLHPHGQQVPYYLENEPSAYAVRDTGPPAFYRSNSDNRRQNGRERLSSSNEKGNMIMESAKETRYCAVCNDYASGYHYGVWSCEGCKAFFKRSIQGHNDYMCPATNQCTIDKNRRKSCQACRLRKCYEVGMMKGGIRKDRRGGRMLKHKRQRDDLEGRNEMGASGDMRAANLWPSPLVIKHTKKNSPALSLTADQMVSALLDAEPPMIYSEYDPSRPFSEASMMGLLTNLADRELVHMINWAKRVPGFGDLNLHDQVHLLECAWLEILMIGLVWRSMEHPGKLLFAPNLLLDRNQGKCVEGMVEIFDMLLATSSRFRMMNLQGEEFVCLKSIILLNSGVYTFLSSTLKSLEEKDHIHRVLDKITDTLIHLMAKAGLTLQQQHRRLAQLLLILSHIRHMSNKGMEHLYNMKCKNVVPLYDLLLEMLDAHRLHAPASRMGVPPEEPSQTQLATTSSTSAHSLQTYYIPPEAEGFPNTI
row,SMILES,outcome
1,c1cc(C(c2ccc(OCC3CO3)cc2)c2ccc(OCC3CO3)cc2)ccc1OCC1CO1 (configuration not stated),inactive
2,Clc1ccc2c(c1)C(N1CCNCC1)=Nc1ccccc1O2,inactive
3,Cc1cc(C2(c3cc(C)c(O)cc3C)OS(=O)(=O)c3ccccc32)c(C)cc1O,inactive
4,CCCc1c(OCCCOc2ccc(OCC(=O)O)cc2)ccc(C(C)=O)c1O,inactive
5,COC(=O)C1=C(C)NC(C)=C(C(=O)OCCN(C)Cc2ccccc2)C1c1cccc([N+](=O)[O-])c1 (configuration not stated),inactive
6,O=C(O)CCSCCC(=O)O,inactive
